In the supplement of paper PMC12669032:
Unmarked numbers belong to inactive results.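 The calls were made as follows: active = AUC reduced over 20% with Padj below 0.05 in at least 2 of 3 replicates; inactive = otherwise.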

Test system: Akkermansia muciniphila
Test: growth AUC relative to DMSO control (median of replicates) (fraction); higher = more growth (less inhibition), active = hit call of the paper
Conditions: 20 µM; 24 h
How it was run: (§1)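 Gut bacterial monocultures in mGAM were treated with 20 µM compound (1% DMSO) and grown anaerobically at 37 °C in round-bottom 96-well plates from OD600 0.05. OD600 was read hourly for 24 h, with the minimum OD set to 0. Area under the growth curve was normalised to the plate median of solvent-only wells, or to row and column medians on the industrial chemical plate. Each value is the median of three biological replicates, each grown on a separate day.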

Row | SMILES | growth AUC
1 | CN(C)c1nc(=O)n(C2CCCCC2)c(=O)n1C | 0.966
2 | Nc1c(Cl)c(Cl)c(Cl)c(Cl)c1Cl | 0.856
3 | Oc1ccc(-c2ccccc2)cc1 | 0.809
4 | Cn1cc(-c2ccccc2)c(=O)c(-c2cccc(C(F)(F)F)c2)c1 | 0.9
5 | CCCOCC(=Nc1ccc(Cl)cc1C(F)(F)F)n1ccnc1 | 1.03
6 | O=P(O)(O)CCCl | 1.07
7 | CCNc1nc(NC(C)C)[nH]c(=O)n1 | 0.993
8 | CC1=NNC(=O)N(/N=C/c2cccnc2)C1 | 0.995
9 | S=C1NCCN1 | 1.05
10 | COC(=O)N(C(=O)N1CO[C@@]2(C(=O)OC)Cc3cc(Cl)ccc3C2=N1)c1ccc(OC(F)(F)F)cc1 | 0.961
11 | Clc1ccccc1Cl | 0.952
12 | C#CCC1=C(C)C(OC(=O)C2C(C=C(C)C)C2(C)C)CC1=O (stereo unspecified) | 1.05
13 | Cc1nnc(-c2ccccc2)c(=O)n1N | 0.94
14 | COC(=O)c1ccccc1CS(=O)(=O)NC(=O)Nc1nc(OC)cc(OC)n1 | 0.94
15 | CCCCCCCCCc1ccc(O)cc1 | 1.02
16 | COP(N)(=S)Oc1ccccc1C(=O)OC(C)C (stereo unspecified) | 1.19
17 | O=C(NCCc1ncc(C(F)(F)F)cc1Cl)c1ccccc1C(F)(F)F | 0.849
18 | CCN(Cc1ccc(Cl)nc1)/C(=C/[N+](=O)[O-])NC | 0.913
19 | N#Cc1c(Cl)c(Cl)c(Cl)c(C#N)c1Cl | 0.96

Row | SMILES | growth AUC
20 | N#CN=C1SCCN1Cc1ccc(Cl)nc1 | 0.871
21 | CCCCC(C#N)(Cn1cncn1)c1ccc(Cl)cc1 (stereo unspecified) | 1.04
22 | O=C1C(Cl)=C(Cl)C(=O)c2ccccc21 | 0.907
23 | CCOP(=S)(OCC)SCS(=O)(=O)CC | 1.08
24 | Nc1c(Cl)c(F)nc(OCC(=O)O)c1Cl | 0.886
25 | Nc1ccc(Cl)cc1 | 1.01
26 | CCNS(=O)(=O)C(F)(F)C(F)(F)C(F)(F)C(F)(F)C(F)(F)C(F)(F)C(F)(F)C(F)(F)F | 0.945
27 | Cl.NC1=NCCN1Cc1ccc(Cl)nc1 | 1.03
28 | CNC(=O)c1cc(Cl)cc(C)c1NC(=O)c1cc(Br)nn1-c1ncccc1Cl | 0.893
29 | O=C(NC(=O)c1c(F)cccc1F)Nc1cc(Cl)c(Oc2ncc(C(F)(F)F)cc2Cl)c(Cl)c1 | 1.02
30 | COC(=O)NCc1cc(/C(C)=N\OCc2cccc(C)n2)ccc1Cl | 1.07
31 | NCCO.O=C(O)c1nc(Cl)ccc1Cl | 1.02
32 | CC(=O)O.NC(N)=NCCCCCCCCNCCCCCCCCN=C(N)N | 0.836
33 | CC1(C)CN=C(NN=C(/C=C/c2ccc(C(F)(F)F)cc2)/C=C/c2ccc(C(F)(F)F)cc2)NC1 | 0.911
34 | CCCN(CC)CC1COC2(CCC(C(C)(C)C)CC2)O1 (stereo unspecified) | 0.871
35 | CCCOP(=S)(OCCC)SCC(=O)N1CCCCC1C (stereo unspecified) | 0.978
36 | CNC(=O)ON=C(CS(C)=O)C(C)(C)C (stereo unspecified) | 1.08
37 | Cc1ccccc1C(=O)Nc1cccc(OC(C)C)c1 | 0.926
38 | COC(=O)/C(C)=C/OP(=S)(OC)OC | 0.968

Test system: Bacteroides caccae
Test: as above
Conditions: 20 µM; 24 h
How it was run: as §1

Row | SMILES | growth AUC
39 | CN(C)c1nc(=O)n(C2CCCCC2)c(=O)n1C | 1.03
40 | Nc1c(Cl)c(Cl)c(Cl)c(Cl)c1Cl | 0.897
41 | Oc1ccc(-c2ccccc2)cc1 | 1.03
42 | Cn1cc(-c2ccccc2)c(=O)c(-c2cccc(C(F)(F)F)c2)c1 | 0.923
43 | CCCOCC(=Nc1ccc(Cl)cc1C(F)(F)F)n1ccnc1 | 0.955
44 | O=P(O)(O)CCCl | 0.964
45 | CCNc1nc(NC(C)C)[nH]c(=O)n1 | 1
46 | CC1=NNC(=O)N(/N=C/c2cccnc2)C1 | 1.01
47 | S=C1NCCN1 | 0.998
48 | COC(=O)N(C(=O)N1CO[C@@]2(C(=O)OC)Cc3cc(Cl)ccc3C2=N1)c1ccc(OC(F)(F)F)cc1 | 0.952
49 | Clc1ccccc1Cl | 1.02
50 | C#CCC1=C(C)C(OC(=O)C2C(C=C(C)C)C2(C)C)CC1=O (stereo unspecified) | 0.892
51 | Cc1nnc(-c2ccccc2)c(=O)n1N | 1.05
52 | COC(=O)c1ccccc1CS(=O)(=O)NC(=O)Nc1nc(OC)cc(OC)n1 | 1.02
53 | CCCCCCCCCc1ccc(O)cc1 | 1.03
54 | COP(N)(=S)Oc1ccccc1C(=O)OC(C)C (stereo unspecified) | 1.02
55 | O=C(NCCc1ncc(C(F)(F)F)cc1Cl)c1ccccc1C(F)(F)F | 0.978
56 | CCN(Cc1ccc(Cl)nc1)/C(=C/[N+](=O)[O-])NC | 0.991
57 | N#Cc1c(Cl)c(Cl)c(Cl)c(C#N)c1Cl | 0.984

Row | SMILES | growth AUC
58 | N#CN=C1SCCN1Cc1ccc(Cl)nc1 | 1
59 | CCCCC(C#N)(Cn1cncn1)c1ccc(Cl)cc1 (stereo unspecified) | 1.02
60 | O=C1C(Cl)=C(Cl)C(=O)c2ccccc21 | 0.987
61 | CCOP(=S)(OCC)SCS(=O)(=O)CC | 0.96
62 | Nc1c(Cl)c(F)nc(OCC(=O)O)c1Cl | 1.01
63 | Nc1ccc(Cl)cc1 | 1.03
64 | CCNS(=O)(=O)C(F)(F)C(F)(F)C(F)(F)C(F)(F)C(F)(F)C(F)(F)C(F)(F)C(F)(F)F | 0.986
65 | Cl.NC1=NCCN1Cc1ccc(Cl)nc1 | 1.03
66 | CNC(=O)c1cc(Cl)cc(C)c1NC(=O)c1cc(Br)nn1-c1ncccc1Cl | 1
67 | O=C(NC(=O)c1c(F)cccc1F)Nc1cc(Cl)c(Oc2ncc(C(F)(F)F)cc2Cl)c(Cl)c1 | 0.996
68 | COC(=O)NCc1cc(/C(C)=N\OCc2cccc(C)n2)ccc1Cl | 0.936
69 | NCCO.O=C(O)c1nc(Cl)ccc1Cl | 1.01
70 | CC(=O)O.NC(N)=NCCCCCCCCNCCCCCCCCN=C(N)N | 0.279 (active)
71 | CC1(C)CN=C(NN=C(/C=C/c2ccc(C(F)(F)F)cc2)/C=C/c2ccc(C(F)(F)F)cc2)NC1 | 0.961
72 | CCCN(CC)CC1COC2(CCC(C(C)(C)C)CC2)O1 (stereo unspecified) | 0.99
73 | CCCOP(=S)(OCCC)SCC(=O)N1CCCCC1C (stereo unspecified) | 0.956
74 | CNC(=O)ON=C(CS(C)=O)C(C)(C)C (stereo unspecified) | 1.02
75 | Cc1ccccc1C(=O)Nc1cccc(OC(C)C)c1 | 1.01
76 | COC(=O)/C(C)=C/OP(=S)(OC)OC | 0.992
